# Numbering of substitutions follows the chain as printed.
# What was measured:
# Experiment in all cases: yeast three-hybrid, YBZ-1, SC-Leu-His + 0.5 mM 3-AT, 4 days
# Settings in all cases: tags: N-Gal4 AD-HA kept; label: inside an RPR1-promoter hybrid RNA with tandem MS2 sites; ssRNA
# [1] = target: T1, PUM1 PUF domain R6-RWR (Homo sapiens, UniProt Q14671 828-1176, N1043R;Y1044W;Q1047R)
# T1 sequence: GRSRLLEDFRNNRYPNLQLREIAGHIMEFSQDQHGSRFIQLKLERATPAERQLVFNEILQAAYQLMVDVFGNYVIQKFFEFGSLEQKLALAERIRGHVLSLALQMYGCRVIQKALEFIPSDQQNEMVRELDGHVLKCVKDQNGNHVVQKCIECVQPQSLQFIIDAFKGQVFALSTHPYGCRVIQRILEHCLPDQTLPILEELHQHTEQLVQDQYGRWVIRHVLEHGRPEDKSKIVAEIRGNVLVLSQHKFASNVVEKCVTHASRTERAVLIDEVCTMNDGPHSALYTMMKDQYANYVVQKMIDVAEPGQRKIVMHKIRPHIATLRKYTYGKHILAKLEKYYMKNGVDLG
# Method in brief: (§1)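 Repeat regions from input (SC-Leu) and selection (SC-Leu-His + 0.5 mM 3-AT) plates were PCR-amplified and Illumina-sequenced after four days of growth. The cells were strain YBZ-1 with a LexA–MS2 coat fusion and a HIS3 reporter, co-expressing Pumilio-1 PUF domain libraries and matching RNA elements from a centromeric plasmid. The interaction score is the log change in variant frequency from input to selection, taken in log2 with a pseudocount of 1 for absent variants.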
# [2] = target: PUM1 PUF domain R7-RMR (Homo sapiens, UniProt Q14671 828-1176, S1079R;N1080M;E1083R)
# Method in brief: as §1
# [3] = target: PUM1 PUF domain R5-KAL (Homo sapiens, UniProt Q14671 828-1176, C1007K;R1008A;Q1011L)
# Method in brief: as §1
# [4] = target: PUM1 PUF domain R5-RFS (Homo sapiens, UniProt Q14671 828-1176, C1007R;R1008F;Q1011S)
# Method in brief: as §1
# [5] = target: PUM1 PUF domain R5-FHG (Homo sapiens, UniProt Q14671 828-1176, C1007F;R1008H;Q1011G)
# Method in brief: as §1
# [6] = target: PUM1 PUF domain R1-NFH (Homo sapiens, UniProt Q14671 828-1176, S863N;R864F;Q867H)
# Method in brief: as §1
# [7] = target: PUM1 PUF domain R1-YIR (Homo sapiens, UniProt Q14671 828-1176, S863Y;R864I;Q867R)
# Method in brief: as §1
# [8] = target: PUM1 PUF domain R3-PRE (Homo sapiens, UniProt Q14671 828-1176, C935P;Q939E)
# Method in brief: as §1
# [9] = target: PUM1 PUF domain R3-GHG (Homo sapiens, UniProt Q14671 828-1176, C935G;R936H;Q939G)
# Method in brief: as §1
# [10] = target: T2, PUM1 PUF domain R6-KWV (Homo sapiens, UniProt Q14671 828-1176, N1043K;Y1044W;Q1047V)
# T2 sequence: T1 sequence with R216K, R220V
# Method in brief: as §1
# [11] = target: T3, PUM1 PUF domain R6-HFT (Homo sapiens, UniProt Q14671 828-1176, N1043H;Y1044F;Q1047T)
# T3 sequence: T1 sequence with R216H, W217F, R220T
# Method in brief: as §1
# [12] = target: PUM1 PUF domain R1-KQR (Homo sapiens, UniProt Q14671 828-1176, S863K;R864Q;Q867R)
# Method in brief: as §1
# [13] = target: PUM1 PUF domain R4-FNL (Homo sapiens, UniProt Q14671 828-1176, N971F;H972N;Q975L)
# Method in brief: as §1
# [14] = target: PUM1 PUF domain R4-AWP (Homo sapiens, UniProt Q14671 828-1176, N971A;H972W;Q975P)
# Method in brief: as §1
sequence,measurement,setting,value
GGCUAGAACUAGUGGAUCCCCCGGCGCCCGGCGGCUCGAGCCCGGGUAAGUGCAAAUAGUCUGCAUGCCGCCGGGCGCCAUGCCUGCAGGUCGACUCUAGAAAACAUG,binding signal,[1],1.4 log2 enrichment (interaction score)
GGCUAGAACUAGUGGAUCCCCCGGCGCCCGGCGGCUCGAGCCCGGGUAAGUCUAAAUAGUCUGCAUGCCGCCGGGCGCCAUGCCUGCAGGUCGACUCUAGAAAACAUG,binding signal,[2],2.46 log2 enrichment (interaction score)
GGCUAGAACUAGUGGAUCCCCCGGCGCCCGGCGGCUCGAGCCCGGGUAAGUGUCAAUAGUCUGCAUGCCGCCGGGCGCCAUGCCUGCAGGUCGACUCUAGAAAACAUG,binding signal,[3],3.48 log2 enrichment (interaction score)
same,binding signal,[4],5.34 log2 enrichment (interaction score)
same,binding signal,[5],2.68 log2 enrichment (interaction score)
GGCUAGAACUAGUGGAUCCCCCGGCGCCCGGCGGCUCGAGCCCGGGUAAGUGUAAAUUGUCUGCAUGCCGCCGGGCGCCAUGCCUGCAGGUCGACUCUAGAAAACAUG,binding signal,[6],3.4 log2 enrichment (interaction score)
same,binding signal,[7],4.41 log2 enrichment (interaction score)
GGCUAGAACUAGUGGAUCCCCCGGCGCCCGGCGGCUCGAGCCCGGGUAAGUGAAAAUAGUCUGCAUGCCGCCGGGCGCCAUGCCUGCAGGUCGACUCUAGAAAACAUG,binding signal,[1],4.83 log2 enrichment (interaction score)
GGCUAGAACUAGUGGAUCCCCCGGCGCCCGGCGGCUCGAGCCCGGGUAAGUGUAAAUAGUCUGCAUGCCGCCGGGCGCCAUGCCUGCAGGUCGACUCUAGAAAACAUG,binding signal,[8],3.66 log2 enrichment (interaction score)
same,binding signal,[9],3.44 log2 enrichment (interaction score)
same,binding signal,[1],6.07 log2 enrichment (interaction score)
same,binding signal,[4],2.61 log2 enrichment (interaction score)
same,binding signal,[7],3.77 log2 enrichment (interaction score)
same,binding signal,[10],6.02 log2 enrichment (interaction score)
same,binding signal,[11],3.78 log2 enrichment (interaction score)
GGCUAGAACUAGUGGAUCCCCCGGCGCCCGGCGGCUCGAGCCCGGGUAAGUGGAAAUAGUCUGCAUGCCGCCGGGCGCCAUGCCUGCAGGUCGACUCUAGAAAACAUG,binding signal,[1],1.16 log2 enrichment (interaction score)
GGCUAGAACUAGUGGAUCCCCCGGCGCCCGGCGGCUCGAGCCCGGGUAAGUGUAAAUCGUCUGCAUGCCGCCGGGCGCCAUGCCUGCAGGUCGACUCUAGAAAACAUG,binding signal,[12],5.28 log2 enrichment (interaction score)
same,binding signal,[7],6.92 log2 enrichment (interaction score)
GGCUAGAACUAGUGGAUCCCCCGGCGCCCGGCGGCUCGAGCCCGGGUAAGUGUAUAUAGUCUGCAUGCCGCCGGGCGCCAUGCCUGCAGGUCGACUCUAGAAAACAUG,binding signal,[13],3.56 log2 enrichment (interaction score)
same,binding signal,[14],6.43 log2 enrichment (interaction score)
